The text below walks through data of PubChem BioAssay (Tox21).

A short description of assay [1]: qHTS RealTime-Glo MT Cell Viability Assay in HEK293 cells - 0 hour (AID 1224880). Note: top concentration of the series differs between compounds; nearly all actives have a fitted effect of over 45% in size. The method in brief: (§1)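 Viable HEK293 cells reduce a cell-permeant prosubstrate; the product diffuses out and is consumed by NanoLuc in the medium to give light. Compounds went in after a 5 h incubation and plates were read over the treatment course.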
The nature of assay [2]: A CellTox Green Cytotoxicity Assay to monitor cytotoxicity in HEK293 cells - 32 hour (AID 1224881). Note: nearly all actives have a fitted effect of over 40% in size. Note: potency is the fitted concentration of half-maximal effect. In a few lines: (§2)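 Fluorescence intensity, read at 0, 8, 16, 24, 32 and 40 h of compound treatment, reflected dye binding to DNA of dead HEK293 cells; compounds (23 nL, DMSO) were added 5 h after plating cells with reagent.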
Assay [3] can be described thus: A CellTox Green Cytotoxicity Assay to monitor cytotoxicity in HepG2 cells - 0 hour (AID 1224882). Note: nearly all actives have a fitted effect of over 35% in size. In a few lines: (§3)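 Using 1536-well format, dye-containing HepG2 suspension was seeded, allowed 5 h at 37 C/5% CO2, dosed by pintool with compounds, positive and negative controls, and imaged for fluorescence across 40 h.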
Assay [4] is described as follows: A CellTox Green Cytotoxicity Assay to monitor cytotoxicity in HepG2 cells - 32 hour (AID 1224883). Note: nearly all actives have a fitted effect of over 50% in size. In a few lines: as §3
A short description of assay [5]: A CellTox Green Cytotoxicity Assay to monitor cytotoxicity in HEK293 cells - 8 hour (AID 1224884). Note: nearly all actives have a fitted effect of over 35% in size. The method in brief: as §2
The nature of assay [6]: qHTS RealTime-Glo MT Cell Viability Assay in HepG2 cells - 16 hour (AID 1224885). Note: nearly all actives have a fitted effect of over 50% in size. Note: potency is the fitted concentration of half-maximal effect. In a few lines:
(§4)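 Cells + NanoLuc/prosubstrate dispensed (600 cells/well) → 5 h at 37 C/5% CO2 → compounds in DMSO transferred → 40 h incubation at 37 C, luminescence read at 0, 8, 16, 24, 32, 40 h.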

Assay [7] can be described thus: qHTS RealTime-Glo MT Cell Viability Assay in HEK293 cells - 24 hour (AID 1224886). Note: top concentration of the series differs between compounds; nearly all actives have a fitted effect of over 50% in size. In a few lines: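 Tox21 10K qHTS, HEK293, 600 cells/well, RealTime-Glo reagent co-dispensed with cells; 5 h preincubation, compound by pintool, 37 C, luminescence at 0–40 h.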
For orientation: In qHTS, concentration-response curves come from the screen itself.

Assay [8] in a line: qHTS RealTime-Glo MT Cell Viability Assay in HEK293 cells - 8 hour (AID 1224887). Note: top concentration of the series differs between compounds; nearly all actives have a fitted effect of over 50% in size. In a few lines:
as §1

The nature of assay [9]: A CellTox Green Cytotoxicity Assay to monitor cytotoxicity in HEK293 cells - 16 hour (AID 1224888). Note: nearly all actives have a fitted effect of over 35% in size. The method in brief: as §2
The nature of assay [10]: qHTS RealTime-Glo MT Cell Viability Assay in HepG2 cells - 0 hour (AID 1224889). Note: nearly all actives have a fitted effect of over 50% in size. The method in brief: as §4

Structures are written as SMILES. Records with an inconclusive call do not appear. A structure can be active in one record and inactive in another. The source made the active and inactive calls. Calls come from the whole dose curve; as a rule, active = well fitted curve in the direction sought with a large enough effect in the repeat runs; inconclusive = weak or mixed curves; inactive = no such curve, though single readings can be large; an effect the other way counts as inactive or inconclusive.

On to `COCCCN`, for which the outcome in assay [1], in [3] and in assay [5] was inactive. In addition, the Potency result in [2], in assay [4], in assay [6], in [7], in assay [8] and in [9] was “inactive” in each case. In [10], the Potency result was “inactive”.
`CC(=O)OCc1ccccc1`: the outcome in assay [1], in assay [3] and in assay [5] was inactive. Besides, the Potency entry in assay [2], in assay [4], in assay [6], in assay [7], in assay [8] and in [9] was “inactive” throughout. Moreover, in assay [10], the Potency result is “inactive”.
As to `COc1ccc(CCC(C)=O)cc1`, the compound was called inactive in [1], in assay [3] and in [5]. The Potency result in [2], in assay [4], in [6], in assay [7], in assay [8] and in [9] was “inactive” each time. Besides, in assay [10], the Potency entry was “inactive”.
Regarding `CC1(C)OC[C@@H]2O[C@@]3(C(=O)O)OC(C)(C)O[C@H]3[C@@H]2O1`, the call in assay [1], in assay [3] and in assay [5] was inactive. Besides, the Potency result in [2], in assay [4], in assay [6], in assay [7], in assay [8] and in assay [9] was “inactive” each time. Besides, the Potency result in assay [10] is “inactive”.
For the compound `CC(O)CC(C)(C)O` (stereo unspecified), the call in [1], in [3] and in [5] was inactive. Besides, the Potency entry in [2], in assay [4], in assay [6], in assay [7], in assay [8] and in assay [9] was “inactive” in each case. Further, the Potency entry in [10] is “inactive”.
Regarding `CCCCCCCCCCCC(=O)OC`, the compound was called inactive in [1], in assay [3] and in [5]. The Potency entry in [2], in assay [4], in assay [6], in assay [7], in assay [8] and in assay [10] was “inactive” throughout.
As to `CCCCCCCCCCCCCCCCO`, the compound was called inactive in [1], in assay [3] and in assay [5]. Besides, the Potency entry in [2], in assay [4], in assay [6], in assay [7], in [8] and in assay [9] was “inactive” in each case. In addition, in assay [10], the Potency result is “inactive”.
As to `CCCCCC(=O)O`, the compound was called inactive in [1], in assay [3] and in assay [5]. The Potency entry in [2], in assay [4], in assay [6], in [7], in [8] and in [10] was “inactive” throughout.
As to `COc1ccc(N)c(C)c1`, the compound was classed as inactive in [1], in assay [3] and in assay [5]. The Potency result in [2], in [4], in [6], in [7], in [8] and in assay [9] was “inactive” each time. For the same compound, in assay [10], the Potency result is “inactive”.
Consider `CCCCCCCCCCO`, for which the call in [1], in [3] and in assay [5] was inactive. Further, in assay [2], the Potency was 39 µM (active) and inactive. Moreover, the Potency result in assay [4], in [6], in assay [7], in [8] and in assay [10] was “inactive” throughout.
On to `CCNc1cccc(C)c1`, for which the compound was called inactive in [1], in assay [3] and in [5]. The Potency entry in assay [2], in assay [4], in assay [6], in [7], in assay [8] and in assay [10] was “inactive” in each case.
Regarding `CCNC(=S)NCC`, the compound was called inactive in assay [1], in assay [3] and in [5]. Besides, the Potency result in assay [2], in assay [4], in [6], in assay [8], in assay [9] and in assay [10] was “inactive” in each case.
In the case of `COc1ccc(OC)cc1`, the call in assay [1], in [3] and in [5] was inactive. Also, the Potency entry in assay [2], in assay [4], in assay [6], in [8], in [9] and in assay [10] was “inactive” throughout.
With `CNC(=O)Oc1ccc2c(c1)[C@]1(C)CCN(C)[C@@H]1N2C`, the result in assay [1], in assay [3] and in assay [5] was inactive. The Potency entry in assay [2], in assay [4], in assay [6], in [7], in assay [8] and in assay [10] was “inactive” throughout.
In the case of `C=C(C)CNCC`, the call in [1], in assay [3] and in [5] was inactive. The Potency entry in assay [2], in assay [4], in assay [6], in assay [8], in assay [9] and in assay [10] was “inactive” throughout.
Regarding `CCO[Si](CCC#N)(OCC)OCC`, the call in [1], in assay [3] and in assay [5] was inactive. In addition, the Potency result in assay [2], in [4], in assay [6], in assay [7], in assay [8] and in assay [10] was “inactive” in each case.
Consider `NCCCCCCN`, for which the outcome in assay [1], in [3] and in assay [5] was inactive. In addition, the Potency result in assay [2], in assay [4], in assay [6], in assay [8], in assay [9] and in assay [10] was “inactive” each time.
Take `C=C(C)[C@H]1CC=C(C)C(=O)C1`: the result in [1], in [3] and in [5] was inactive. Besides, the Potency entry in assay [4], in [6], in assay [7], in [8], in [9] and in [10] was “inactive” each time.
As to `C=CC(C)CCCC(C)(C)O` (stereo unspecified), the compound was classed as inactive in assay [1], in [3] and in assay [5]. The Potency entry in assay [2], in assay [4], in assay [6], in assay [8], in assay [9] and in assay [10] was “inactive” each time.
As for `Nc1nc(N)nc(-c2ccccc2)n1`, the call in assay [1], in assay [3] and in assay [5] was inactive. Further, the Potency entry in assay [2], in [4], in assay [6], in assay [7], in [8] and in [10] was “inactive” throughout.
With `O=C(O)Cn1c(=O)n(Cc2ccc(Br)cc2F)c(=O)c2ccc(Cl)cc21`, the call in assay [1], in [3] and in assay [5] was inactive. Besides, the Potency result in assay [2], in assay [4] and in [10] was “inactive” throughout. Moreover, the Potency in assay [6] was 24.5 µM (active).
`O=c1[nH]cnc2[nH]ncc12`: the call in assay [1], in assay [3] and in assay [5] was inactive. Further, the Potency entry in assay [2], in [4], in assay [6], in [8] and in assay [10] was “inactive” throughout.
For `c1ccc(Oc2ccccc2)cc1`, the call in assay [1], in assay [3] and in [5] was inactive. In addition, the Potency entry in [2], in assay [4], in [6], in assay [8], in assay [9] and in assay [10] was “inactive” in each case.
Turning to `CC(=O)CC(C)(C)O`, the result in assay [1], in assay [3] and in [5] was inactive. In addition, the Potency entry in assay [2], in assay [4], in assay [6], in assay [8] and in assay [10] was “inactive” in each case.
On to `COC(=O)c1cccnc1`, for which the call in assay [1], in assay [3] and in assay [5] was inactive. For the same compound, the Potency result in assay [2], in assay [4], in [6], in assay [8], in [9] and in assay [10] was “inactive” in each case.
As for `CN1C(=O)CC[C@H]1c1cccnc1`, the compound was classed as inactive in assay [1], in assay [3] and in assay [5]. In addition, the Potency entry in [4], in assay [6], in assay [7], in assay [8], in assay [9] and in assay [10] was “inactive” throughout.
As to `CC(C)OC(=O)COc1ccc(Cl)cc1Cl`, the result in [1], in assay [3] and in [5] was inactive. The Potency entry in assay [2], in assay [4], in assay [6], in [8], in assay [9] and in assay [10] was “inactive” each time.
